The text below walks through data of the supplement of paper PMC4022240.

Common to all, as to assay: peptide microarray binding signal (635 nm), min-max normalized on array (fraction of array maximum); higher = stronger binding
Holding throughout (conditions): peptide region: H4 16-28

For assay [1], the target named is T1, HaloTag-ATRX ADD domain (163-292).
T1 chain: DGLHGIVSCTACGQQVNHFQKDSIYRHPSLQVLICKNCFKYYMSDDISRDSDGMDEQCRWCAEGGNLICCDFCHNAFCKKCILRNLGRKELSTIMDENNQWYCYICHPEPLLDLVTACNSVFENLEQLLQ
The essentials: (§1)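 Within each library, mean intensities of triplicate spots were min-max scaled to give the binding signal. The spots were histone 13-mer peptide–cellulose conjugates on nitrocellulose with a Cy3 tracer, blocked overnight at 4°C. They were then probed for 1 h at 4°C using biotin-labelled HaloTag reader fusions (10 nM to 1 μM) with streptavidin-Alexa Fluor 647 or rabbit histone antibodies (1:10,000 to 1:2,000) with anti-rabbit Alexa 647, and scanned at 635 nm for signal and 532 nm for misprints on an Axon GenePix 4000B.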

Assay [2] addresses HaloTag-ING2 PHD (mouse Ing2 200-280). The essentials: as §1
Assay [3] concerns the target anti-H3K4me3 antibody ab8580. The method in brief: as §1
The target in assay [4] is anti-H3K9me3 antibody ab8898. The method in brief: as §1
[5] abbreviates: peptide modifications: H4R23me2a, binder concentration: 1:2,000 dilution.
Setting [6] is: peptide modifications: H4R19me1 H4K20me2, binder concentration: 1:2,000 dilution.
The mark [7] stands for this setting: peptide modifications: H4R19me1 H4K20me2, binder concentration: 1:10,000 dilution.
The mark [8] stands for this setting: peptide modifications: H4R23me1, binder concentration: 1:2,000 dilution.
Setting [9] is: peptide modifications: H4R19me1 H4K20me3, binder concentration: 1:2,000 dilution.
[10] abbreviates: peptide modifications: H4R19me1 H4K20me3, binder concentration: 1:10,000 dilution.
Setting [11] is: peptide modifications: H4R19me2a H4K20me3, binder concentration: 1:2,000 dilution.
Setting [12] is: peptide modifications: H4R19me2a H4K20me3, binder concentration: 1:10,000 dilution.
The mark [13] stands for this setting: peptide modifications: H4R19me2s H4K20me1, binder concentration: 1:2,000 dilution.
The mark [14] stands for this setting: peptide modifications: H4R19me2s H4K20me1, binder concentration: 1:10,000 dilution.

± gives the standard deviation.

In the case of KRHRKVLRDNIQG [H4 16-28 K R H R K V L Rme2a D N I Q G], the “peptide microarray binding signal” value in assay [1] (peptide modifications: H4R23me2a, binder concentration: 500 nM) was found to be 0.0285 ± 0.039; in assay [2] (peptide modifications: H4R23me2a, binder concentration: 100 nM) it was 0.000425 ± 4.9e-06; in assay [3] (setting [5]), 7.55e-05 ± 8.5e-07; in assay [4] (setting [5]), 0.
As for KRHRKVLRDNIQG [H4 16-28 K R H Rme Kme2 V L R D N I Q G], the “peptide microarray binding signal” value in assay [1] (peptide modifications: H4R19me1 H4K20me2, binder concentration: 50 nM) came to 0.00404 ± 8.4e-05; in assay [1] (peptide modifications: H4R19me1 H4K20me2, binder concentration: 500 nM) it was 0.00943 ± 0.001; in assay [2] (peptide modifications: H4R19me1 H4K20me2, binder concentration: 10 nM), 0.00847 ± 0.00051; in assay [2] (peptide modifications: H4R19me1 H4K20me2, binder concentration: 100 nM), 0.0223 ± 0.0015; in assay [3] (setting [6]) it was 0.00219 ± 0.0001; in assay [3] (setting [7]), 0.002 ± 4.9e-05. In addition, the “peptide microarray binding signal” value in assay [4] (setting [6]) is 0.00116 ± 9e-05; in assay [4] (setting [7]), 0.00254 ± 0.00041.
On to KRHRKVLRDNIQG [H4 16-28 K R H R K V L Rme D N I Q G], for which the “peptide microarray binding signal” value was 0.000143 ± 4.6e-06 in assay [1] (peptide modifications: H4R23me1, binder concentration: 500 nM); 0.000354 ± 4.1e-06 in assay [2] (peptide modifications: H4R23me1, binder concentration: 100 nM); 0.000132 ± 1.5e-06 in assay [3] (setting [8]); 1.51e-05 ± 1.7e-07 in assay [4] (setting [8]).
In the case of KRHRKVLRDNIQG [H4 16-28 K R H Rme Kme3 V L R D N I Q G], the “peptide microarray binding signal” value in assay [1] (peptide modifications: H4R19me1 H4K20me3, binder concentration: 50 nM) was determined as 0.0047 ± 0.00026; in assay [1] (peptide modifications: H4R19me1 H4K20me3, binder concentration: 500 nM), 0.00638 ± 0.00038; in assay [2] (peptide modifications: H4R19me1 H4K20me3, binder concentration: 10 nM) it was 0.0104 ± 0.00011; in assay [2] (peptide modifications: H4R19me1 H4K20me3, binder concentration: 100 nM) it was 0.0129 ± 0.00048; in assay [3] (setting [9]), 0.00636 ± 0.00079; in assay [3] (setting [10]), 0.00867 ± 0.00021. Also, the “peptide microarray binding signal” value in assay [4] (setting [9]) was 0.0157 ± 0.0041; in assay [4] (setting [10]), 0.00871 ± 0.00013.
KRHRKVLRDNIQG [H4 16-28 K R H Rme2a Kme3 V L R D N I Q G]: the “peptide microarray binding signal” value in assay [1] (peptide modifications: H4R19me2a H4K20me3, binder concentration: 50 nM) was found to be 0.0152 ± 0.00067; in assay [1] (peptide modifications: H4R19me2a H4K20me3, binder concentration: 500 nM), 0.0166 ± 0.00049; in assay [2] (peptide modifications: H4R19me2a H4K20me3, binder concentration: 10 nM) it was 0.0209 ± 0.00068; in assay [2] (peptide modifications: H4R19me2a H4K20me3, binder concentration: 100 nM), 0.0392 ± 0.009; in assay [3] (setting [11]) it was 0.0145 ± 0.0019; in assay [3] (setting [12]), 0.00981 ± 0.00045. Moreover, the “peptide microarray binding signal” value in assay [4] (setting [11]) worked out at 0.0143 ± 0.0024; in assay [4] (setting [12]) it was 0.0104 ± 0.00022.
For KRHRKVLRDNIQG [H4 16-28 K R H Rme2s Kme V L R D N I Q G], the “peptide microarray binding signal” value in assay [1] (peptide modifications: H4R19me2s H4K20me1, binder concentration: 50 nM) is 0.00379 ± 5.5e-05; in assay [1] (peptide modifications: H4R19me2s H4K20me1, binder concentration: 500 nM) it was 0.00586 ± 0.00025; in assay [2] (peptide modifications: H4R19me2s H4K20me1, binder concentration: 10 nM) it was 0.0101 ± 0.00023; in assay [2] (peptide modifications: H4R19me2s H4K20me1, binder concentration: 100 nM) it was 0.0192 ± 0.00073; in assay [3] (setting [13]), 0.0013 ± 1.8e-05; in assay [3] (setting [14]), 0.002568 ± 2.3e-05. Further, the “peptide microarray binding signal” value in assay [4] (setting [13]) was determined as 0.000831 ± 4.3e-05; in assay [4] (setting [14]), 0.001614 ± 1.6e-05.
